# Inconclusive results are not listed. Activity calls are given as the source filed them. Rule for the calls: active = hit-call score of the fitted dose curve at least 0.9, where 1 is the maximum; inconclusive = response in the unintended direction; inactive = score below 0.9.
# Legend:
# [1] = target: Nuclear receptor subfamily 1 group I member 2 (Homo sapiens) (UniProt O75469); assay: NVS_NR_hPXR: NovaScreen (NVS) Nuclear Receptor Binding Assay for human Pregnane X Receptor (PXR) (AID 2283365);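 note: a drop in FRET signal versus DMSO baseline means the compound binds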
# Sequence of Nuclear receptor subfamily 1 group I member 2 (Homo sapiens) (O75469 whole entry, looked up): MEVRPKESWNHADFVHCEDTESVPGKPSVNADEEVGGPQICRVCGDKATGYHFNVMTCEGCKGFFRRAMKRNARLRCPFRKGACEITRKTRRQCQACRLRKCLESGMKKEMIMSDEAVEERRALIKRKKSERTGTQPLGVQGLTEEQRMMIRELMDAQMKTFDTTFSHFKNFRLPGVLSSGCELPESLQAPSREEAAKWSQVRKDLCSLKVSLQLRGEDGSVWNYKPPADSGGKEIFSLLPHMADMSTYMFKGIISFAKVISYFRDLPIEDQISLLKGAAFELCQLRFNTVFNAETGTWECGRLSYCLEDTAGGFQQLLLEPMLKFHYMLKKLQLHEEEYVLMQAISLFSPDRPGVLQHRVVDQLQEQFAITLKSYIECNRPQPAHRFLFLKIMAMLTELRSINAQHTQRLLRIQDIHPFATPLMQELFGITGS
# Summary of the method: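 Human PXR protein, cell-free; compound added, incubated 2 h, TR-FRET read. Signal decrease vs DMSO = binding. Screened 25 uM duplicate, actives re-run as dilution series.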
# [2] = target: human Adenosine Transporter (Adot), SLC29A1 (gene 2030) (UniProt Q99808); assay: NVS_TR_hAdoT: NovaScreen (NVS) Transporter Assay for human Adenosine Transporter (Adot) (AID 2283368)
# Sequence of human Adenosine Transporter (Adot), SLC29A1 (gene 2030) (Q99808 whole entry, looked up): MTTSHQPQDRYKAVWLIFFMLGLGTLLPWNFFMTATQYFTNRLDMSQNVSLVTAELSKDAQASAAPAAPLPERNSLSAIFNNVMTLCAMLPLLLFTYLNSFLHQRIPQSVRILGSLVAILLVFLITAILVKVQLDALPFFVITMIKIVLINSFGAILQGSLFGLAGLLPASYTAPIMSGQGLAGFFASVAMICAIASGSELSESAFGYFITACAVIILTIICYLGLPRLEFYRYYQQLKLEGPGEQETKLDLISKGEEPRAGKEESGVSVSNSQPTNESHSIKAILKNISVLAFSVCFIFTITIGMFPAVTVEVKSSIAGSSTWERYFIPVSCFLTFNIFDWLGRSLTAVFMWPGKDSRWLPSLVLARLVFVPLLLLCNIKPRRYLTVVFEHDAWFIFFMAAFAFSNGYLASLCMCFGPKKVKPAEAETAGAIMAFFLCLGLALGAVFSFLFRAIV
# Summary of the method: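 U937-derived membranes, cell-free radioligand binding, filter scintillation 1 h after dosing. 25 uM duplicate screen; hits (e.g. 30% inhibition) run in concentration-response up to 50 uM; loss of signal versus DMSO.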
# [3] = target: Glucocorticoid receptor (Homo sapiens) (UniProt P04150); assay: NVS_NR_hGR: NovaScreen (NVS) Nuclear Receptor Binding Assay for human Glucocorticoid Receptor (GR) (AID 2283363);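 for AC50: activity is loss of specific radioligand binding signal relative to DMSO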
# Sequence of Glucocorticoid receptor (Homo sapiens) (P04150 whole entry, looked up): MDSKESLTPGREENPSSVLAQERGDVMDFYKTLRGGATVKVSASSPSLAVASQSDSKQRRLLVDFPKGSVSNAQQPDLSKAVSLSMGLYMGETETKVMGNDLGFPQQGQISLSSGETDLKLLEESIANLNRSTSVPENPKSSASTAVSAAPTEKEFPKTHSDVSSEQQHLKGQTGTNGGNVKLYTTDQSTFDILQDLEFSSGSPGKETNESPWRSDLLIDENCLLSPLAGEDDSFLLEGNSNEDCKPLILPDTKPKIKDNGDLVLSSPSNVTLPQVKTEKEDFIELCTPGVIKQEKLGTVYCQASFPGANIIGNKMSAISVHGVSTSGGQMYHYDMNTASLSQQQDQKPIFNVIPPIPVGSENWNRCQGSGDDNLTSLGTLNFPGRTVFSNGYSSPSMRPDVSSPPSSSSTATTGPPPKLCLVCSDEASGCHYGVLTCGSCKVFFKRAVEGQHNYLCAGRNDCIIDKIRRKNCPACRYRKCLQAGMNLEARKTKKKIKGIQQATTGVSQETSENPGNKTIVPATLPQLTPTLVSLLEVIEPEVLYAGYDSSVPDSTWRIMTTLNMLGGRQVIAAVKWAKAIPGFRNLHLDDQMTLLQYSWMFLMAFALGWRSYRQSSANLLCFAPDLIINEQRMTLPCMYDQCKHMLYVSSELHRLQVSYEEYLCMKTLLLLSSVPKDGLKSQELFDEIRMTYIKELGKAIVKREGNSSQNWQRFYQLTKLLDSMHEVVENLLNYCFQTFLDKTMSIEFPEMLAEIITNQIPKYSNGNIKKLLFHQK
# Summary of the method: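 Cell-free radioligand displacement assay on extracted human GR, read 16 h after dosing by filter-based scintillation counting. Screened in duplicate at 25 uM, then concentration series for actives; loss of signal versus DMSO baseline.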
# [4] = target: Peroxisome proliferator-activated receptor gamma (Homo sapiens) (UniProt P37231); assay: NVS_NR_hPPARg: NovaScreen (NVS) Nuclear Receptor Binding Assay for human Peroxisome Proliferator-activated Receptor gamma (PPARg) (AID 2283370)
# Sequence of Peroxisome proliferator-activated receptor gamma (Homo sapiens) (P37231 whole entry, looked up): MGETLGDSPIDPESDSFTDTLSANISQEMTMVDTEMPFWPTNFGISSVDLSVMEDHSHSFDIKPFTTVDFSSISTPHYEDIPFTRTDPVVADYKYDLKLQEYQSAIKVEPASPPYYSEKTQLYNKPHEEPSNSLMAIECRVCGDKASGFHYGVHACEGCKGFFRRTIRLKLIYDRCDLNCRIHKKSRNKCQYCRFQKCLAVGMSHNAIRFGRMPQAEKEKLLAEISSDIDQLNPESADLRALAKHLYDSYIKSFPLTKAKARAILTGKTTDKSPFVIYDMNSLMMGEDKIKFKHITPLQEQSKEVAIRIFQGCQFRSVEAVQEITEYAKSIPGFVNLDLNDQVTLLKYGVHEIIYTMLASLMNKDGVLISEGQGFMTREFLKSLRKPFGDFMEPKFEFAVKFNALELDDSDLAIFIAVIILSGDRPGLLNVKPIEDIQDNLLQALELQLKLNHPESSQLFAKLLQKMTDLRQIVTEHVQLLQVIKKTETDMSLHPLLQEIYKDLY
# Summary of the method: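 Chemicals were tested first in duplicate at 25 uM, then in concentration series if active. Binding to cell-free PPARg protein was measured by fluorescence polarization after 2 h, with loss of signal scored against DMSO.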
# [5] = test system: rat Norepinephrine Transporter (NET), gene 83511; assay: NVS_TR_rNET: NovaScreen (NVS) Transporter Assay for rat Norepinephrine Transporter (NET) (AID 2283373)
# Summary of the method: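 Rat forebrain membranes; radioligand binding measured by filter-based scintillation counting 1 hour after dosing. Loss of specific binding versus DMSO baseline scored; primary screen in duplicate at 25 uM, actives followed up in concentration series.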
structure (smiles),measurement,setting,value
Cc1ccc(N)cc1O,outcome,[1],inactive
same,outcome,[2],inactive
CCCCCCc1ccc(O)cc1O,AC50,[3],33.7 µM (active)
same,outcome,[2],inactive
same,AC50,[4],25 µM (active)
COC(=O)c1ccccc1O,outcome,[1],inactive
CCC(C)(C)C(=O)O[C@H]1C[C@@H](C)C=C2C=C[C@H](C)[C@H](CC[C@@H]3C[C@@H](O)CC(=O)O3)[C@H]21,AC50,[3],14.5 µM (active)
same,AC50,[2],25 µM (active)
same,outcome,[4],inactive
Oc1ccc2c(c1)-c1ccccc1C2,outcome,[3],inactive
same,outcome,[4],inactive
CC[C@H]1CC[C@H](NCc2cc3c(cc2OC)[C@H]2C[C@H]2C(=O)N3C)[C@H](c2ccccc2)N1,AC50,[5],25 µM (active)
CCOC(=O)COc1ccc2c(c1)CC(NCC(O)c1cccc(Cl)c1)CC2 (stereo not drawn),outcome,[5],inactive
